# Experimental data reported in PubChem BioAssay (EPA / NIEHS).
# Several values for one entry are separate records, joined by “and”; a condition that tells them apart may be missing. Identical values can stand only once. Results filed as inconclusive are left out. Activity calls are given as the source filed them. The calls were made as follows, unless noted: active = hit-call score of the fitted dose curve at least 0.9, where 1 is the maximum; inconclusive = response in the unintended direction; inactive = score below 0.9.
# Molecular target: Peroxisome proliferator-activated receptor gamma (Homo sapiens) (UniProt P37231)
# Sequence (P37231 whole entry, looked up): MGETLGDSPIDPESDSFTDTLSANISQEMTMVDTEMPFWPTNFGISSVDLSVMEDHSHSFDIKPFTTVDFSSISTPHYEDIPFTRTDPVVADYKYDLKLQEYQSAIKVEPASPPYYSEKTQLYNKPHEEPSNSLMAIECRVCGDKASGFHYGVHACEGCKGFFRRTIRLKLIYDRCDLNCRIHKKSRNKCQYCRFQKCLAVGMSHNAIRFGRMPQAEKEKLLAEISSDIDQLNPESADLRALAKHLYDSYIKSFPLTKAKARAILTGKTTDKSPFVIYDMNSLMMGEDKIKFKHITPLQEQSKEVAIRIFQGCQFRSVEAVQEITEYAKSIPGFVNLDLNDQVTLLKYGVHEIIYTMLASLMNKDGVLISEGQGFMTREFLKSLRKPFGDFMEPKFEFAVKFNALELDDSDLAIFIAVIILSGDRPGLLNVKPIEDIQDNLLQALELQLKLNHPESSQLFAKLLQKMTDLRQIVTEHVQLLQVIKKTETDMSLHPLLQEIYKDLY
# Test: OT_PPARg_PPARgSRC1_0480: Odyssey Thera (OT) 8-hour Protein-Complementation Assay for Peroxisome Proliferator-activated Receptor Gamma / SRC-1 Co-activator (AID 2283387);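 also: nuclear to cytoplasmic split Venus YFP fluorescence ratio reporting PPARg SRC-1 interaction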
# Settings: not given
# Summary of the method: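 Split-YFP (IFP1/IFP2) PPARg/SRC-1 reporter, HEK293T, 37 °C, 5% CO2; 8 h compound; formaldehyde fix + Draq5; high-content imaging, N/C ratio, ≥350 cells/image, positive direction vs DMSO.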
SMILES,outcome,AC50
CC(=O)OC1CC(C)OC(C)O1 (centres undefined),inactive,–
CN(C)C(=O)NC1(c2ccccc2)CCN(CC[C@@]2(c3ccc(F)c(F)c3)CN(C(=O)c3ccccc3)CCO2)CC1,inactive,–
CC(=O)S[C@H](C(=O)N[C@H]1Cc2ccccc2[C@H]2CCC[C@@H](C(=O)O)N2C1=O)C(C)C,inactive,–
O=C1NC(=O)C(c2ccccc2)(c2ccccc2)N1,inactive,–
Cc1occc(=O)c1O,inactive,–
Cn1cnc2c1c(=O)[nH]c(=O)n2C,inactive,–
CC(C)COC(=O)CCCCC(=O)OCC(C)C,inactive,–
CCCC(=O)O,inactive,–
O=C(O)CN(CC(=O)O)CC(=O)O,inactive,–
CCCCOC(=O)CCCCC(=O)OCCCC,inactive,–
c1ccc2occc2c1,inactive,–
COC(=O)[C@H]1[C@H]2C[C@@H]3c4[nH]c5cc(OC)ccc5c4CCN3C[C@H]2C[C@@H](OC(=O)c2cc(OC)c(OC)c(OC)c2)[C@@H]1OC,–,11.4 µM (active) and 58 µM (active)
O=NO,inactive,–
NC=O,inactive,–
O=C(O)c1[nH]n(-c2ccc(S(=O)(=O)O)cc2)c(=O)c1N=Nc1ccc(S(=O)(=O)O)cc1,inactive,–
CCCC[C@H]1CN(CC2CCOCC2)C(=O)OC12CCN(C1(C)CCN(C(=O)c3c(C)ncnc3C)CC1)CC2,inactive,–
CC(=O)OCC(COC(C)=O)OC(C)=O,inactive,–
O=C1c2c(O)cccc2Cc2cccc(O)c21,inactive,–
CN(C)CCCN1c2ccccc2Sc2ccc(Cl)cc21,inactive,–
CC(N)=O,inactive,–
CC(C)c1cccc(C(C)C)c1,inactive,–
COC(=O)CCC(=O)OC,inactive,–
C/C=C/C=C/C(=O)O,inactive,–

# Molecular target: Peroxisome proliferator-activated receptor gamma (Homo sapiens) (UniProt P37231)
# Test: OT_PPARg_PPARgSRC1_1440: Odyssey Thera (OT) 24-hour Protein-Complementation Assay for Peroxisome Proliferator-activated Receptor Gamma/ SRC-1 Co-activator (AID 2283388);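 also: nuclear to cytoplasmic ratio of reconstituted Venus YFP fluorescence in fixed imaged cells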
# Settings: not given
# Summary of the method: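 Cells carrying the PPARg/SRC-1 fragment-complementation reporter receive compound for 24 hours, are fixed and counterstained with Draq5, then imaged. Increased nuclear relative to cytoplasmic YFP fluorescence above DMSO baseline indicates binding activity.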
SMILES,outcome,AC50
CC(=O)OC1CC(C)OC(C)O1 (centres undefined),inactive,–
CN(C)C(=O)NC1(c2ccccc2)CCN(CC[C@@]2(c3ccc(F)c(F)c3)CN(C(=O)c3ccccc3)CCO2)CC1,inactive,–
CC(=O)S[C@H](C(=O)N[C@H]1Cc2ccccc2[C@H]2CCC[C@@H](C(=O)O)N2C1=O)C(C)C,inactive,–
O=C1NC(=O)C(c2ccccc2)(c2ccccc2)N1,inactive,–
Cc1occc(=O)c1O,inactive,–
Cn1cnc2c1c(=O)[nH]c(=O)n2C,inactive,–
CC(C)COC(=O)CCCCC(=O)OCC(C)C,inactive,–
CCCC(=O)O,inactive,–
O=C(O)CN(CC(=O)O)CC(=O)O,inactive,–
CCCCOC(=O)CCCCC(=O)OCCCC,inactive,–
c1ccc2occc2c1,inactive,–
COC(=O)[C@H]1[C@H]2C[C@@H]3c4[nH]c5cc(OC)ccc5c4CCN3C[C@H]2C[C@@H](OC(=O)c2cc(OC)c(OC)c(OC)c2)[C@@H]1OC,–,12.5 µM (active) and 34.3 µM (active)
O=NO,inactive,–
NC=O,inactive,–
O=C(O)c1[nH]n(-c2ccc(S(=O)(=O)O)cc2)c(=O)c1N=Nc1ccc(S(=O)(=O)O)cc1,inactive,–
CCCC[C@H]1CN(CC2CCOCC2)C(=O)OC12CCN(C1(C)CCN(C(=O)c3c(C)ncnc3C)CC1)CC2,inactive,–
CC(=O)OCC(COC(C)=O)OC(C)=O,inactive,–
O=C1c2c(O)cccc2Cc2cccc(O)c21,inactive,–
CN(C)CCCN1c2ccccc2Sc2ccc(Cl)cc21,inactive,–
CC(N)=O,inactive,–
CC(C)c1cccc(C(C)C)c1,inactive,–
COC(=O)CCC(=O)OC,inactive,–
C/C=C/C=C/C(=O)O,inactive,–

# Read-out: not listed separately
# Test: CEETOX_H295R_11DCORT: CeeTox H295R High-throughput Steroidogenesis Assay for 11-Deoxycortisol (11DCORT) (AID 2283432; active = hit-call score of the fitted dose curve at least 0.9, where 1 is the maximum; inactive = score below 0.9;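 as to AC50: human adrenal H295R cells prestimulated with 10 µM forskolin for 48 h; 11-deoxycortisol secreted into the medium measured by LC-MS/MS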)
# Settings: actives raise or lower the signal
# Summary of the method: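 Steroidogenesis in human H295R cells: 48 h chemical exposure after forskolin priming, 11-deoxycortisol measured by LC-MS/MS.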
SMILES,outcome,AC50
CC(C)(O)c1ccc(CNC(=O)c2cccnc2Oc2ccc(F)cc2)cc1,inactive,–
O=C1NC(=O)C(c2ccccc2)(c2ccccc2)N1,inactive,–
O=C(O)CN(CC(=O)O)CC(=O)O,inactive,–
Nc1nc(Cl)nc2c1ncn2[C@H]1C[C@H](O)[C@@H](CO)O1,inactive,–
O=C1c2c(O)cccc2Cc2cccc(O)c21,–,50 µM (active)

# Read-out: not listed separately
# Test: CEETOX_H295R_OHPREG: CeeTox H295R High-throughput Steroidogenesis Assay for OH-Pregnenolone (OHPREG) (AID 2283434; active = hit-call score of the fitted dose curve at least 0.9, where 1 is the maximum; inactive = score below 0.9)
# Settings: actives raise or lower the signal
# Summary of the method: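 Readout: HPLC-MS/MS of 17alpha-hydroxypregnenolone in medium after 48 h chemical exposure of H295R cells pretreated with forskolin. Values fitted bidirectionally relative to DMSO; chemicals reducing viability to 20–70% were retested after 10-fold dilution.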
SMILES,outcome,AC50
CC(C)(O)c1ccc(CNC(=O)c2cccnc2Oc2ccc(F)cc2)cc1,inactive,–
O=C1NC(=O)C(c2ccccc2)(c2ccccc2)N1,inactive,–
Nc1nc(Cl)nc2c1ncn2[C@H]1C[C@H](O)[C@@H](CO)O1,–,6.46 µM (active)
O=C1c2c(O)cccc2Cc2cccc(O)c21,inactive,–

# Read-out: not listed separately
# Test: CEETOX_H295R_OHPROG: CeeTox H295R High-throughput Steroidogenesis Assay for OH-Progesterone (OHPROG) (AID 2283435; active = hit-call score of the fitted dose curve at least 0.9, where 1 is the maximum; inactive = score below 0.9;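 as to AC50: human adrenal H295R cells primed 48 h with 10 µM forskolin; 17alpha-hydroxyprogesterone secreted into medium measured by HPLC-MS/MS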)
# Settings: actives raise or lower the signal
# Summary of the method: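 Human adrenocortical H295R cells, passage 10 or lower, were treated with chemical for 48 h after forskolin priming, and hormone output in the medium was quantified by LC-MS/MS.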
SMILES,outcome,AC50
CC(C)(O)c1ccc(CNC(=O)c2cccnc2Oc2ccc(F)cc2)cc1,inactive,–
O=C(O)CN(CC(=O)O)CC(=O)O,inactive,–
Nc1nc(Cl)nc2c1ncn2[C@H]1C[C@H](O)[C@@H](CO)O1,inactive,–
O=C1c2c(O)cccc2Cc2cccc(O)c21,–,66.3 µM (active)

# Read-out: not listed separately
# Test: CEETOX_H295R_CORTISOL: CeeTox H295R High-throughput Steroidogenesis Assay for Cortisol (AID 2283438; active = hit-call score of the fitted dose curve at least 0.9, where 1 is the maximum; inactive = score below 0.9;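 also: cortisol secreted into medium quantified by LC-MS/MS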)
# Settings: actives raise or lower the signal
# Summary of the method: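 Steroidogenesis in H295R, per modified OECD 456: 48 h forskolin (10 uM), then 48 h exposure, 0.1% DMSO. Cortisol by extraction and tandem MS; viability by MTT (570/650 nm); cytotoxic chemicals diluted and re-tested.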
SMILES,AC50,outcome
CC(C)(O)c1ccc(CNC(=O)c2cccnc2Oc2ccc(F)cc2)cc1,64.9 µM (active),–
O=C1NC(=O)C(c2ccccc2)(c2ccccc2)N1,26.6 µM (active),–
O=C(O)CN(CC(=O)O)CC(=O)O,–,inactive
Nc1nc(Cl)nc2c1ncn2[C@H]1C[C@H](O)[C@@H](CO)O1,–,inactive
O=C1c2c(O)cccc2Cc2cccc(O)c21,–,inactive

# Read-out: not listed separately
# Test: CEETOX_H295R_DOC: CeeTox H295R High-throughput Steroidogenesis Assay for DOC (AID 2283439; active = hit-call score of the fitted dose curve at least 0.9, where 1 is the maximum; inactive = score below 0.9)
# Settings: actives raise or lower the signal
# Summary of the method: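 H295R, fsk 10 uM ×48 h pre, cmpd ×48 h (0.1% DMSO). Media → MTBE extr. → LC-MS/MS, DOC. Bidirectional fit vs DMSO; MTT viability same wells, re-test diluted if <70%.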
SMILES,outcome,AC50
CC(C)(O)c1ccc(CNC(=O)c2cccnc2Oc2ccc(F)cc2)cc1,inactive,–
O=C1NC(=O)C(c2ccccc2)(c2ccccc2)N1,inactive,–
O=C(O)CN(CC(=O)O)CC(=O)O,inactive,–
Nc1nc(Cl)nc2c1ncn2[C@H]1C[C@H](O)[C@@H](CO)O1,–,0.201 µM (active)
O=C1c2c(O)cccc2Cc2cccc(O)c21,inactive,–
